Measurements published in PubChem BioAssay AID1159580 (chemical genetic matrix, 2015).
Out of some 5,500 compounds screened, about 2,000 (36%) were called active. About 18% were inconclusive and are not listed. Cut-off read from the data, not from the text of the source: active = normalized growth mostly below about 0.91 (no sharp cut-off); inconclusive = no clear call, values can overlap the other calls; inactive = mostly above about 0.92. Some of the results follow.

Experiment: chemical genetic growth profiling, strain panel (AID 1159580);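 note: tested at 20 µM; growth read once vehicle control cultures reached saturation at 30 °C; 1 = growth at the plate median or of vehicle wells; lower values mean less growth of the strain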
Conditions: S. cerevisiae deletion strains, growth OD
[1] = locus YAL013W, strain DEP1, hits give low values
[2] = locus YAL040C, strain CLN3, hits give low values
[3] = locus YCL061C, strain MRC1 (second series), hits give low values
[4] = locus YDR150W, strain NUM1, hits give low values
[5] = locus YER002W, strain NOP16, hits give low values
[6] = locus YNL153C, strain GIM3, hits give low values
[7] = locus YNL175C, strain NOP13, hits give low values
[8] = locus YNL197C, strain WHI3, hits give low values
[9] = locus YNL224C, strain SQS1, hits give low values
[10] = locus YOR083W, strain WHI5 (second series), hits give low values
[11] = locus YMR307W, strain GAS1, hits give low values

Measured: normalized growth

Oc1cc(O)c2c(c1)OC(c1ccc(O)c(O)c1)C(O)C2 (centres undefined)
inactive: [1] 1 | [2] 1.01 | [3] 1 | [4] 1.01 | [5] 1.03 | locus YGR078C, strain PAC10, hits give low values 1.01 | locus YMR263W, strain SAP30, hits give low values 1 | [6] 1.03 | [7] 1.02 | [8] 1.01 | [9] 1.01 | [10] 1.02

O=C1c2ccc(O)cc2O[C@H](c2cc(O)c(O)c(O)c2)[C@H]1O
active: locus YJL187C, strain SWE1 (second series), hits give low values 0.853
inactive: locus YBR021W, strain FUR4, hits give low values 1 | locus YBR229C, strain ROT2, hits give low values 0.992 | locus YCL029C, strain bik1, hits give low values 1.02 | locus YDL035C, strain GPR1, hits give low values 1 | locus YDL074C, strain BRE1, hits give low values 0.939 | locus YDL101C, strain DUN1, hits give low values 0.93 | locus YDL185W, strain tfp1, hits give low values 0.999 | locus YDL192W, strain arf1, hits give low values 1.01 | locus YDR101C, strain arx1, hits give low values 1 | locus YDR162C, strain NBP2, hits give low values 1.03 | locus YDR318W, strain mcm21, hits give low values 1 | locus YDR388W, hits give low values 1.01 | locus YDR502C, strain sam2, hits give low values 1.02 | locus YEL061C, strain CIN8, hits give low values 0.999 | locus YER110C, hits give low values 1.02 | locus YER155C, strain BEM2, hits give low values 1.04 | locus YER167W, strain BCK2, hits give low values 1.04 | locus YGL078C, strain dbp3, hits give low values 1.01 | locus YGL086W, strain mad1, hits give low values 1.01 | locus YGL248W, strain PDE1, hits give low values 1 | locus YGR135W, strain pre9, hits give low values 1.01 | locus YGR252W, strain gcn5, hits give low values 0.972 | locus YHR030C, strain SLT2, hits give low values 1.01 | locus YHR079C, strain IRE1 (second series), hits give low values 1.02 | locus YHR094C, strain hxt1, hits give low values 1.02 | locus YHR129C, strain ARP1, hits give low values 0.997 | locus YHR200W, strain rpn10, hits give low values 0.982 | locus YIL066C, strain RNR3, hits give low values 0.99 | locus YIL073C, strain SPO22, hits give low values 1.07 | locus YIL125W, strain kgd1, hits give low values 1 | locus YIR030C, strain dcg1, hits give low values 1.03 | locus YJL095W, strain BCK1, hits give low values 0.884 | locus YJL134W, strain LCB3, hits give low values 1.01 | locus YJL168C, strain set2, hits give low values 1 | locus YJR043C, strain POL32, hits give low values 0.998 | locus YJR075W, strain HOC1, hits give low values 1.04 | locus YKL009W, strain mrt4, hits give low values 1.06 | locus YKL068W, hits give low values 1.02 | locus YKL085W, strain MDH1 (second series), hits give low values 1.01 | locus YKL085W, strain MDH1, hits give low values 1.01 | locus YKL190W, strain CNB1, hits give low values 1.01 | locus YKR001C, strain vps1, hits give low values 1 | locus YLR039C, strain RIC1, hits give low values 1.04 | locus YLR058C, strain SHM2, hits give low values 0.92 | locus YLR102C, strain apc9, hits give low values 1.01 | locus YLR262C, strain YPT6, hits give low values 1.06 | locus YLR268W, strain sec22, hits give low values 1.01 | locus YLR330W, strain CHS5, hits give low values 1.03 | locus YLR342W, strain FKS1 (second series), hits give low values 0.95 | locus YLR371W, strain rom2, hits give low values 0.992 | locus YLR418C, strain cdc73, hits give low values 1.01 | locus YML016C, strain PPZ1, hits give low values 0.987 | locus YML032C, strain rad52, hits give low values 1.06 | locus YML124C, strain tub3, hits give low values 1.02 | locus YMR078C, strain ctf18, hits give low values 1.03 | locus YMR223W, strain ubp8, hits give low values 1.03 | [11] 1.02 | locus YNL067W, strain RPL9B, hits give low values 1.01 | [6] 0.947 | locus YNL233W, strain BNI4, hits give low values 1.02 | locus YNL250W, strain rad50, hits give low values 1.01 | locus YNL271C, strain bni1, hits give low values 1.01 | locus YNL298W, strain CLA4, hits give low values 0.996 | locus YNL307C, strain MCK1, hits give low values 1 | locus YNL322C, strain KRE1, hits give low values 1.01 | locus YNR052C, strain pop2, hits give low values 0.967 | locus YOL012C, strain htz1 0.815 | locus YOL147C, strain pex11, hits give low values 1.01 | locus YOR061W, strain CKA2, hits give low values 1 | locus YOR069W, strain VPS5, hits give low values 1.01 | locus YOR136W, strain idh2, hits give low values 1.05 | locus YOR144C, strain elg1, hits give low values 1.02 | locus YOR184W, strain ser1, hits give low values 1.02 | locus YOR316C, strain cot1, hits give low values 1.01 | locus YPL055C, strain LGE1, hits give low values 1.02 | locus YPR119W, strain clb2, hits give low values 1 | locus YPR141C, strain kar3, hits give low values 1.01 | locus YPR163C, strain tif3, hits give low values 1.01 | locus YPR167C, strain met16, hits give low values 1.03 | strain wtn01, hits give low values 1.01

O=C1c2c(O)cc(O)cc2OC(c2ccc(O)c(O)c2)C1O (centres undefined)
inactive: [1] 1.03 | [2] 1.04 | [3] 0.999 | [4] 0.987 | locus YDR363W, strain ESC2, hits give low values 1 | [5] 0.998 | [11] 1.01 | [7] 0.99 | [8] 0.977 | [9] 0.993 | [10] 0.991
